# LDHA block: blocks human lactate dehydrogenase A | purified LDHA, NADH/diaphorase-resazurin fluorescence; active compounds read low | AID 1347041 | 0.15% of 480,000 active | activity change, % (values are at about 110 or 230 µM); in the data active means activity change below about -30%; inconclusive means mostly about -25% to -30%;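 further: plate controls were DMSO wells for no effect and wells without enzyme for full effect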
#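 Remaining NADH was detected by diaphorase (0.133 mg/mL) converting 37 µM resazurin to fluorescent resorufin, read at 0 and 20 minutes. The preceding 5-minute room-temperature reaction used 2 nM LDHA, 0.2 mM sodium pyruvate and 0.06 mM NADH at pH 7.4.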
# D3 antag: blocks the human D3 dopamine receptor; P35462; D3R cells, DiscoveRx beta-arrestin luminescence, antagonist mode; active compounds read low; max response, negative = inhibition, %; 2.5% of 360,000 active; AID 652054; in the data active means max response below about -50%; inconclusive means no clear call, values can overlap the other calls; further: on the % scale 0 is the no-effect control and ±100 the full control effect
#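 Cells expressing the human receptor were seeded at 1500 cells/well, incubated overnight at 37 degrees C in 5% CO2, then exposed to library compounds with dopamine controls for 90 minutes at 37 degrees C before luminescent detection.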
# D3 ag: D3 dopamine receptor (human) agonism | P35462 | D3R DiscoveRx beta-arrestin cells, luminescence, 90 min | max activation, % | 0.58% of 410,000 active; in the data active means max activation above about 30%; further: 0% is about no effect
#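 Agonist mode: compounds and dopamine controls were applied to plated cells for 90 min at 37 degrees C after an overnight attachment at 1500 cells/well. Luminescent read-out followed 30 - 60 minutes at room temperature with DiscoveRx detection reagent.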
# PI4K2A block: blocks human PI4K2A kinase activity; purified PI4K2A, ADP-Glo luminescence, 1 h; active compounds read low; activity change, negative = inhibition, % at 76.9 µM; 0.13% of 420,000 active; in the data active means activity change below about -50%; inconclusive means mostly about -30% to -49%;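 further: -100% = wells without enzyme as full effect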
#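 In this quantitative HTS, ADP production by PI4K2A was quantified luminescently after 1 h at ambient temperature; 100 microM adenosine served as plate-quality control.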
# PI5P4K alpha inh: blocks human PI5P4K alpha kinase activity; 1.2% of 330,000 active; AID 652105; PI5P4Kalpha enzyme, ADP-Glo luminescence, 60 min; active compounds read low; P48426; max response, %; active means max response of -50% or lower; inconclusive means between -30% and -50%; inactive means -30% or higher; further: value at the top dose of about 77 µM; on the % scale 0 is the no-effect control and ±100 the full control effect
# Target sequence (P48426 whole entry, looked up): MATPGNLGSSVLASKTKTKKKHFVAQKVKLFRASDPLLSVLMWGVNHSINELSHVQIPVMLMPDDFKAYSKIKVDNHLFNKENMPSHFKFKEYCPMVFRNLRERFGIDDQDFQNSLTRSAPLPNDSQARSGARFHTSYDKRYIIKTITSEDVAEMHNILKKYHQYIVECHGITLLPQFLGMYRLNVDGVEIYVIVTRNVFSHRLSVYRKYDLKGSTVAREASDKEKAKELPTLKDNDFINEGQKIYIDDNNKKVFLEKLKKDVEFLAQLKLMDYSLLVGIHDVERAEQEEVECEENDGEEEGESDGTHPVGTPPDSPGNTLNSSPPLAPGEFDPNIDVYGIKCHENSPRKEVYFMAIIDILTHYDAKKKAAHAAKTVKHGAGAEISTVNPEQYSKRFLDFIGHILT
#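 ADP-Glo luminescence end-point after a 60 min room-temperature kinase reaction. PI5P4Kalpha and substrate in HEPES pH 7.4 buffer with EGTA, 0.1% CHAPS and 5% DMSO; ATP at 5 microM final.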
# Active calls of the source: *; u = inconclusive; x = no result given. Sampled rows, rich in hits. Any-hit rate of the full collection: about 3.3%.
SMILES,LDHA block,D3 antag,D3 ag,PI4K2A block,PI5P4K alpha inh
CC(=O)CC1(O)C(=O)N(CN2CCN(c3ccccc3)CC2)c2ccccc21 (stereo not given),-1,-58*,-24,0,x
Cc1c(C(=O)N2CCOCC2)c(S(=O)(=O)Nc2cccc3c2CCCC3)c(C)n1C,3,x,x,x,x
CCCN1C2CCCC1CC(NC(=O)c1ccccc1OCC)C2 (stereo not given),0,u,-6,5,x
Cc1cccc(OC(=O)Cc2ccc3c(c2)OCCO3)c1,1,x,x,x,x
S=c1[nH]nc(Nc2cccc3ccccc23)s1,-3,-8,2,-3,-74*
COc1ccc(/C(O)=C2/C(=O)C(=O)N(Cc3cccnc3)C2c2ccncc2)cc1F (stereo not given),3,-136*,-2,-9,-18
CC(C)(C)c1nn(-c2ccccc2)c2[nH]c(=O)c(CNCc3ccco3)cc12,-7,-17,-18,-7,-15
CC(C)Cc1nc(S(=O)(=O)c2ccc(Cl)cc2)c(N2CCOCC2)o1,-5,-54*,3,-1,-10
CN(Cc1ccco1)C(=O)COc1ccc(N(C)S(=O)(=O)c2cccs2)cc1,-2,x,x,x,x
COc1ccc(C(CNC(=O)c2ccc(C)c(S(=O)(=O)Nc3ccccc3OC)c2)N2CCCC2)cc1 (stereo not given),1,-93*,-23,2,0
CC(C)c1nc(NCCN2CCOCC2)c(C#N)c2c1CCCC2,9,x,x,x,x
CCC(=O)c1ccc(OCC(O)CN2CCN(c3ccccn3)CC2)cc1 (stereo not given),-7,-20,91*,0,-3
CCCc1cc(=O)oc2cc(OC(C)C(=O)NCc3ccncc3)c(Cl)cc12 (stereo not given),2,x,x,x,x
Cc1ccsc1/C=N/n1c(-c2ccco2)n[nH]c1=S,-5,-59*,-4,-2,0
CCOc1ccc(NC(=O)CSCc2cc(=O)c3cccc(OC)c3[nH]2)cc1,7,x,x,x,x
Cc1ccc(-c2cc(C(=O)Nc3cccc(C#N)c3)c3ccccc3n2)o1,-2,x,x,x,x
CCN(C1CCCCC1)S(=O)(=O)c1ccc(S(=O)(=O)N2CCN(CCC#N)CC2)cc1,2,-53*,-3,0,0
O=C(c1ccc(-n2cccc2)cc1)N1CCN(Cc2ccccc2)CC1,0,-23,-6,2,-6
COCCn1cnnc1SC(C)C(=O)c1ccc(Cl)cc1 (stereo not given),0,x,x,x,x
O=C(C1CC(c2ccccc2O)=NO1)N1CCc2ccccc2C1 (stereo not given),3,-95*,-2,3,x
COc1ccc(CC(=O)OCC(=O)NCc2ccc(Cl)cc2)cc1,1,-16,-4,4,0
Cc1cccc(N=C2NC(=O)/C(=C/c3cccn3C)S2)c1C,-3,-18,8,-6,-72*
CC(C)(C)NCC(O)COc1ccccc1OCC1CCCO1 (stereo not given),x,x,x,0,x
Fc1ccc(-n2cc(-c3ccccc3)c3c(N4CCOCC4)ncnc32)cc1,2,u,-11,-1,5
Cc1cnc(CNC(=O)c2ccc3sc([C@@H]4O[C@H](CO)[C@H](O)[C@H](O)[C@H]4O)nc3c2)cn1,3,-50*,-5,-5,-3
SMILES,LDHA block,D3 antag,D3 ag,PI4K2A block,PI5P4K alpha inh
CC1CCN(CC(=O)N2CCc3ccccc32)CC1,0,-58*,0,-2,6
CC(C)=CCC1C(=O)N(c2ccccc2)N(c2ccccc2)C1=O,x,x,-20,-2,x
Cc1ccc(N(CC(O)CN2CCCCC2)S(=O)(=O)c2ccccc2)cc1 (stereo not given),-6,-77*,-19,-12,-3
CCN(CC)S(=O)(=O)c1cc(-c2n[nH]c(=O)c3ccccc23)ccc1C,-33*,x,x,x,x
O=C(NC(c1ccccc1)c1ccsc1)C1CCN(CCOc2ccc(Cl)cc2Cl)CC1 (stereo not given),-7,56,52*,-3,12
COc1cc(/C=C(\C#N)C(=O)N2CCOCC2)cc(Br)c1O,1,5,-1,0,-61*

# Screening results: PubChem, National Center for Advancing Translational Sciences (NCATS)
